IL-1B inflam inh: inhibitors of inflammasome signaling (IL-1 beta secretion); THP-1 LPS/ATP IL-1B secretion, AlphaLISA, 16 h; hits give low values; activity change, % at 57.5 µM; 360,000 tested, 4.7% active; in the data active = activity change below about -50%; inconclusive = mostly about -30% to -49%
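THP-1 cells pretreated 1 hr with compounds (up to 57.5 uM final), then stimulated with LPS (250 ng/mL final) plus ATP (1.25 mM final); secreted IL-1B measured by AlphaLISA after 16 hr, decreased signal indicating inhibition.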
TDP1 cell CPT: DT40-hTDP1 cell growth loss with CPT; chicken DT40 Tdp1-/-;hTDP1 cells + 20 nM CPT, ATP luminescence, 48 h; Potency, µM (series often up to 46.2 µM), inactives show at the highest dose activity change, negative = growth inhibition, hits mostly inhibitors; 420,000 tested, 12% active; note: potency is the fitted concentration of half-maximal effect; nearly all actives have a fitted effect of over 55% in size
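Chicken DT40 Tdp1-/- cells complemented with human TDP1, 400 cells/well, exposed to compounds plus 20 nM camptothecin for at least 48 h at 37 C; viability read as ATP content by CellTiter-Glo luminescence.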
TDP1 cell noCPT: qHTS for Inhibitors of human tyrosyl-DNA phosphodiesterase 1 (TDP1): qHTS in cells in absence of CPT; DT40 Tdp1-/- hTDP1 cells, no CPT, ATP luminescence, 48 h; Potency, µM (titrated, usually from 46.2 µM), for the others: at the top dose activity change, negative = growth inhibition, usual class: inhibitors; 420,000 tested, 15% active; AID 686978, 2013; note: potency is the fitted concentration of half-maximal effect; nearly all actives have a fitted effect of over 55% in size
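No-CPT arm: Tdp1-/-;hTDP1 DT40 cells (400/well) plus compounds, incubated ≥48 hr at 37 °C. Readout CellTiter-Glo luminescence.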
HT1080-NT tox: kills 2HG-producing HT-1080-NT fibrosarcoma cells; Potency, µM (doses to about 46.1 µM), inactives show top-dose activity, negative = less viability, actives largely listed as cytotoxic; 360,000 tested, 1.6% active; HT-1080-NT fibrosarcoma viability, CellTiter-Glo ATP luminescence, 48 h;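 note: NT is the 2HG producing partner of a matched IDH1 knockdown line; potency is the fitted concentration of half-maximal effect; 0% = DMSO-treated cells and -100% = media-only wells without cells; nearly all actives have a fitted effect of over 55% in size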
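Viability of the 2HG-overproducing fibrosarcoma line after 48 hours of compound exposure at 37 degrees C was determined by luminescence with CellTiter-Glo, and concentration-effect curves were then fitted and categorized.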
HT1080 IDH1KD tx: kills HT-1080 cells with IDH1 knockdown. HT-1080 IDH1 knockdown viability, ATP luminescence, 48 h. 360,000 tested, 2% active. Potency, µM (top dose mostly 46.1 µM), for the others: at the top dose activity, negative = toxicity, hits mostly cytotoxic;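 note: potency is the fitted concentration of half-maximal effect; 0% = DMSO wells and -100% = cell-free medium wells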
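Knockdown cells (IDH1KD HT-1080) received compounds 2 h after plating at 750 cells/well and were kept 48 h at 37 °C in 5% FBS RPMI. A CellTiter-Glo luminescence read gave % activity for curve fitting.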
Active calls of the source: *; ? = inconclusive; / = not tested or not shown; ! = not confirmed by another sample; [ ] = remark or other dose. A selection: hits, their analogues and other compounds. The true share with any hit is near 19%. Unless noted, calls come from the whole dose curve; as a rule, active = well fitted curve in the direction sought with a large enough effect; inconclusive = small, poorly fitted or top-dose-only effect, or another doubt; inactive = no such curve, though single readings can be large; an effect the other way counts as inactive or inconclusive. Unless noted, % is set by controls: 0 for no effect and ±100 for the full control effect.

SMILES	IL-1B inflam inh	TDP1 cell CPT	TDP1 cell noCPT	HT1080-NT tox	HT1080 IDH1KD tx
Cc1ccc(CN2CCN(CCCn3cnc4c(OCc5ccccc5)ncnc43)CC2)cc1	-53.7*	23.1µM*	?	-3.7%	-20.5%
CN(C)CCCNc1c2c(nc3cc(-c4cccc(F)c4)nn13)CCC2	79.5	18.6%	9.0%	-12.7%	9.4%
Cc1cc(NC(=O)CCCN2C(=O)c3cccnc3C2=O)no1	57.6	20.6µM*	25.9µM*	0.4%	?
Cc1ccc(NC(=O)c2ccc(S(=O)(=O)NCc3cccnc3)cc2)cc1C	8.6	?	?	-14.4%	0.0%
CN(CC(=O)Nc1ccc(Cl)c(Cl)c1)C1CCCCC1	-10.3	?	?	10.5%	8.7%
Clc1ccccc1N1CCN(c2ncnc3c2c(-c2ccccc2)cn3-c2ccccc2)CC1	/	?	20.6µM*	/	/
O=C(CN(c1cccc(C(F)(F)F)c1)S(=O)(=O)c1ccccc1)Nc1cccc(Cl)c1	/	16.4µM*	14.6µM*	/	/
CN(CC(=O)Nc1ccc(Cl)c(C(F)(F)F)c1)C(=O)c1ccc(N2CCOCC2)c([N+](=O)[O-])c1	?	23.1µM*	25.9µM*	23.1µM*	?
CCCN(CC(=O)Nc1ccccc1C)C(=O)c1ccc(N2CCCC(C)C2)c([N+](=O)[O-])c1 (stereo not drawn)	-71.3*	?	?	-18.5%	-16.3%
O=C1[C@H]2[C@@H](c3ccccc3)N[C@]3(CCCN(Cc4ccc(Cl)cc4)C3=O)[C@H]2C(=O)N1Cc1ccccc1	?	23.1µM*	8.2µM*	-17.5%	-29.3%
CCCCc1ccc(S(=O)(=O)NC(=O)C2(C)CCN2C(=O)CCc2cccs2)cc1 (stereo not drawn)	40.0	-22.7%	-14.0%	22.7%	25.7%
CC(=O)N1CCN(C(=S)Nc2ccc(SC(F)F)cc2)CC1	-4.6	-24.2%	-22.9%	8.9%	-2.8%
CCOC(=O)Cc1ccc(NC(=O)NCc2cccn2Cc2ccccc2)cc1	/	13µM*	20.6µM*	/	/
O=C(O)COc1ccc(S(=O)(=O)N2CCCC2)cc1	32.6	-17.2%	25.9%	0.7%	-0.1%
Cc1cc(C)c2cc(CN(Cc3cccnc3)C(=O)c3ccc(F)cc3)c(Cl)nc2c1	?	18.4µM*	14.6µM*	?	?
O=C(Nc1ccccc1Br)c1cnn2c1NC(=C1CC1)C=C2C(F)F	/	-5.3%	?	2.0%	24.6%
Cc1ccc(C)c(NC(=O)c2cc(S(=O)(=O)N3CCOCC3)cn2C)c1	0.0	14.6µM*	-23.9%	0.0%	-1.0%
O=C(Nc1ccc(S(=O)(=O)N2CCCCC2)cc1)c1ccccc1Cl	?	?	25.9µM*	-27.1%	-10.3%
CCN(CC(=O)Nc1ccc(NC(C)=O)cc1)C(=O)/C=C/c1cn(-c2ccccc2)nc1-c1ccc(F)cc1	15.8	2.4%	-1.1%	3.4%	-11.0%
Nc1nn(-c2ccccc2)c(N)c1N=Nc1cccc(F)c1	15.4	1.64µM*	2.59µM*	16.4µM*	5.8µM*
COC(=O)c1ccc(S(=O)(=O)N(C2CCCCC2)C2CCCCC2)n1C	2.2	?	23.1µM*	-0.7%	4.8%
Cc1ccc2occ(CN3CCOc4ccc(C(C)(O)COc5ccccc5)cc4C3)c(=O)c2c1 (stereo not drawn)	/	3.6%[9.04 µM]	?	/	/
O=[N+]([O-])c1cc2oc3c(c2c(C=NCc2ccccc2)c1O)CCCC3	3.0	8.2µM*	14.6µM*	-0.5%	-1.2%
COc1ccc(CNC(=O)c2cc(=O)c3cc(C)cc(C)c3o2)cc1	-4.5	-22.7%	2.3%	17.7%	8.7%
Cc1ccc(-c2nc3cnccn3c2Nc2c(C)cccc2C)o1	13.4	5.8µM*	10.3µM*	-16.8%	-14.3%
SMILES	IL-1B inflam inh	TDP1 cell CPT	TDP1 cell noCPT	HT1080-NT tox	HT1080 IDH1KD tx
CCc1cccc(NC(=O)CCn2nc(C)cc2C)c1	/	-0.8%	-16.6%	/	/
N#Cc1ccc2[nH]cc(C3c4cc(F)ccc4C=C(c4ccsc4)N3c3ccc(C#CCCO)cc3)c2c1 (stereo not drawn)	?	?	18.4µM*	?	14.6µM*
NC(=O)c1nsc(C(=O)N(c2cccc(F)c2)C(C(=O)NCc2ccccc2)c2ccc(O)cc2)c1N (stereo not drawn)	-50.7*	?	20.6µM*	-0.7%	-8.1%
COc1ccc(/C=C/C(=O)Nc2ccc(S(=O)(=O)Nc3cc(C)nc(C)n3)cc2)cc1OC	14.1	-3.0%	-4.0%	-17.0%	7.8%
CCOC(=O)c1ccccc1NC(=O)c1cc(S(=O)(=O)N2CCOCC2)ccc1F	-54.3*	?	?	-11.3%	-0.1%
CN(CC(=O)Nc1ccc(Cl)cc1)C(=O)CCc1nc2sc3c(c2c(=O)[nH]1)CCCC3	44.5	?	?	-11.9%	-10.8%
CSCc1cc(C(=O)NC2CC2)c(N)s1	4.8	?	?	19.5%	16.1%
CCOc1ccc(CONS(=O)(=O)c2ccc(NC(C)=O)cc2)cc1Cl	-9.5	?	9.2µM*	-7.2%	-16.6%
CCc1ccc(C2C(C#N)=C(N)SC(N)=C2C#N)cc1	34.4	?	?	?	-12.0%
CCOC(=O)c1c(CSc2cccs2)n(C)c2cc(Br)c(O)c(CN(C)C)c12	-54.3*	16.4µM*	18.4µM*	-18.0%	?
CCOc1ccccc1CNC(=O)c1cc(-c2ccc(OC)cc2)nc2ccc(C(C)C)cc12	/	16.4µM*	16.4µM*	/	/
Cc1noc(C)c1C(=O)N1CCC2(CC1)CN(Cc1cc(C(F)(F)F)cc(C(F)(F)F)c1)C2	/	-3.7%	-10.8%	/	/
CO[C@H]1[C@H](NC(=O)c2ccsc2)c2ccccc2C12CCN(Cc1cccn1-c1ccccn1)CC2	/	9.9%[9.04 µM]	-26.3%	/	/
COc1ccccc1NC(=O)c1cc(N)cc(C(=O)Nc2ccccc2OC)c1	-19.5	23.1µM*	?	-4.6%	0.9%
CCOC(=O)[C@@H]1[C@H]2COc3ccc(Br)cc3[C@H]2N2C(=O)N(c3ccc(C)cc3)C(=O)[C@]12C	26.7	?	?	10.4%	2.4%
O=C(Cc1ccc(Cl)cc1)NCC(=O)N1CCCC1	-4.3	-1.6%	-14.5%	-3.6%	-4.0%
O=C(O)c1ccc(Cl)c(S(=O)(=O)NCc2cccnc2)c1	3.6	-9.3%	?	3.8%	18.4%
Cc1cccn2c(=O)c3cc(C(=O)N4CCCCC4)sc3nc12	-1.5	-4.6%	-14.9%	7.2%	7.1%
COc1ccccc1OCC(=O)NCCSCc1ccccc1Cl	-5.3	?	18.4µM*	-2.7%	-0.8%
Cc1ccc(C(=O)N2CCCCC2)cc1S(=O)(=O)N1CCOCC1	0.0	-5.0%	1.7%	2.9%	3.2%
O=C(N/N=C/c1ccc(Br)cc1)c1ccc(NC(=O)c2ccccc2)cc1	0.0	3.9%	6.3%	5.9%	24.0%
CCC(C)(C)n1nnnc1CN1CCC(NC(=O)c2ccc(Br)cc2)CC1	-7.7	?	20.6µM*	2.4%	1.0%
CC1(C(=O)NCc2cccc3ccccc23)CCN1Cc1ccc2ccccc2c1 (stereo not drawn)	-4.9	18.4µM*	18.4µM*	?	?

Compound activity (PubChem)
